PubChem BioAssay (EPA / NIEHS)
Calls of active or inactive are those of the source. Rule for the calls: active = hit-call score of the fitted dose curve at least 0.9, where 1 is the maximum; inactive = score below 0.9.

Experiment: ATG_PXRE_CIS: Attagene CIS-FACTORIAL HepG2 Assay for human Pregnane X Receptor Element (PXRE) (AID 2282957)
Settings: HepG2 Attagene CIS-FACTORIAL PXRE reporter, mRNA; actives raise or lower the signal
Description: ATG_CIS is a cell-based, multiplexed-readout assay that uses HepG2, a human liver cell line, with measurements taken at 24 hours after chemical dosing in a 24-well plate.ATG_PXRE_CIS is one of 52 assay component(s) measured or calculated from the ATG_CIS assay. It is designed to make measurements of mRNA induction, a form of inducible reporter, as detected with fluorescence intensity signals by Reverse transcription polymerase chain reaction (RT-PCR) and Capillary electrophoresis technology.Data from the assay component ATG_PXRE_CIS was analyzed into 1 assay endpoint. This assay endpoint, ATG_PXRE_CIS, was analyzed with bidirectional fitting relative to DMSO as the negative control and baseline of activity. Using a type of inducible reporter, measures of mRNA for gain or loss-of-signal activity can be used to understand the reporter gene at the transcription factor-level as they relate to the gene NR1I2. Furthermore, this assay endpoint can be referred to as a primary readout, because this assay has produced multiple assay endpoints where this one serves a reporter gene function. To generalize the intended target to other relatable targets, this assay endpoint is annotated to the nuclear receptor intended target family, where the subfamily is non-steroidal.
Human liver HepG2 cells are transiently transfected with multiple reporter transcription units (MRTUs) in 6-well plates using FuGene 6 reagent (Roche; 3 ml FuGene/1 mg DNA). The MRTU constructs are regulated by a cis-regulating element (promoter). […] A major difference between the CIS and TRANS system is that in CIS activities of endogenous TFs are measured, whereas the TRANS assay evaluates changes in activities of exogenous, chimeric NR-Gal4 proteins. […] At the end of 24 hour incubation, total RNA was isolated using TriZol reagent (Invitrogen). The isolated RNA is then reverse-transcribed using oligo(dT) primer and Mo-MLV reverse transcriptase (Invitrogen) with DNAse I (Ambion) treatment for 30 min. The one-tenth of the produced cDNA was amplified by PCR using Taq DNA polymerase (Invitrogen) and two reporter sequence-specific primers. The PCR products were fluorescently labeled by primer extension with 6-arboxyfluorescein (6-FAM) 5'-labeled reporter sequence-specific primer (2 min at 95 C, 20 s at 68 C and 10 min at 72 C) and these products were digested with 5U of HpaI (New England Biolabs) for 2h at 37 C. The fragments were purified using Qiaquick PCR columns (Qiagen), analyzed on an ABI 3130xL genetic analyzer (Applied Biosystems) with peak positions identified by using a set of X-rhodamine (ROX)-labeled MapMarker1000 molecular weight standards (BioVentures). The raw capillary electrophoresis data was processed using Attagraph software (Attagene).

**Q.** For CC[C@H]1CC[C@H](NCc2cc3c(cc2OC)[C@H]2C[C@H]2C(=O)N3C)[C@H](c2ccccc2)N1, which AC50 is on record?
**A.** 4.91 µM (active)

**Q.** With CC(C)=CCCC(C)CCO (stereo not given) as the molecule, how does the AC50 read?
**A.** 26.6 µM (active)

**Q.** With COCCOc1cc2cc(C(=O)NC3CCN(C(C)C)CC3)n(CC(=O)Nc3ccc(Cl)cn3)c2cn1 as the molecule, how does the AC50 read?
**A.** 144 µM (active)

**Q.** Which outcome does the source give for CC(O)CN(CCN(CC(C)O)CC(C)O)CC(C)O (stereo not given) here?
**A.** inactive

**Q.** With CNS(=O)(=O)c1cc(C(=O)N2CCC(CCN3C4CCC3CC(n3c(C)nc5ccccc53)C4)(c3cccc(F)c3)CC2)c(Cl)cc1F (stereo not given) as the molecule, how does the AC50 read?
**A.** 1.08 µM (active)

**Q.** Which AC50 does the source give for CC(C)(O)c1coc(S(=O)(=O)NC(=O)Nc2c3c(cc4c2CCC4)CCC3)c1 here?
**A.** 26.9 µM (active)

**Q.** With CCN(C(=O)c1cc(C)cc(OC[C@H](C)Nc2ccncc2)c1)C(C)C as the molecule, how does the AC50 read?
**A.** 4.97 µM (active)

**Q.** For CCCCC(CC)COC(=O)c1ccc(C(=O)OCC(CC)CCCC)cc1 (stereo not given), which AC50 is on record?
**A.** 63 µM (active)

**Q.** Which outcome does the source give for CNCc1ccc(NC(=O)c2c[nH]c3c2C(=O)CCC3)cc1 here?
**A.** inactive

**Q.** For COC(=O)c1c(Cl)c(Cl)c(C(=O)OC)c(Cl)c1Cl, which AC50 is on record?
**A.** 25.8 µM (active)

**Q.** With CCCCC(CC)COC(=O)CCCCCCCCC(=O)OCC(CC)CCCC (stereo not given) as the molecule, how does the outcome read?
**A.** inactive

**Q.** For CCCCCCCCCCCCCCCO, which outcome is on record?
**A.** inactive

**Q.** With CCOC(=O)CC(CC(=O)OCC)(OC(C)=O)C(=O)OCC as the molecule, how does the AC50 read?
**A.** 27.3 µM (active)

**Q.** For CC/C(=C\C(=N/O)C(N)=O)C(C)[N+](=O)[O-] (stereo not given), which outcome is on record?
**A.** inactive

**Q.** Which outcome does the source give for O=C(OC[C@H]1O[C@@H](OC(=O)c2cc(O)c(O)c(OC(=O)c3cc(O)c(O)c(O)c3)c2)[C@H](OC(=O)c2cc(O)c(O)c(OC(=O)c3cc(O)c(O)c(O)c3)c2)[C@@H](OC(=O)c2cc(O)c(O)c(OC(=O)c3cc(O)c(O)c(O)c3)c2)[C@@H]1OC(=O)c1cc(O)c(O)c(OC(=O)c2cc(O)c(O)c(O)c2)c1)c1cc(O)c(O)c(OC(=O)c2cc(O)c(O)c(O)c2)c1 here?
**A.** inactive

**Q.** Which outcome does the source give for CCOC(=O)c1ccc(C2CCC(NC[C@H](O)COc3ccc(O)c(NS(C)(=O)=O)c3)CC2)cc1 (stereo not given in full) here?
**A.** inactive

**Q.** With O=c1[nH]c2ccc(S(=O)CCN3CCC(Cc4ccc(F)cc4)CC3)cc2o1 (stereo not given) as the molecule, how does the AC50 read?
**A.** 26.3 µM (active)

**Q.** With C=CC(=C)CCC=C(C)C as the molecule, how does the AC50 read?
**A.** 18.8 µM (active)

**Q.** With CCNc1ccccc1 as the molecule, how does the AC50 read?
**A.** 35.5 µM (active)

**Q.** For Nc1nc2ncc(CNc3ccc(C(=O)N[C@@H](CCC(=O)O)C(=O)O)cc3)nc2c(=O)[nH]1, which outcome is on record?
**A.** inactive

**Q.** For O=C(NS(=O)(=O)/C=C/c1ccccc1)c1ccc(F)cc1Cl, which AC50 is on record?
**A.** 34.9 µM (active)

**Q.** With CCOCCO as the molecule, how does the outcome read?
**A.** inactive

**Q.** For O=C1CCCCCN1, which outcome is on record?
**A.** inactive

**Q.** For COC(=O)c1ccccc1O, which outcome is on record?
**A.** inactive

**Q.** For O=C(O)CCN(C1(C(=O)NO)CCCC1)S(=O)(=O)c1ccc(Oc2ccc(F)cc2)cc1, which outcome is on record?
**A.** inactive

**Q.** Which outcome does the source give for CC(C)c1cccc(C(C)C)c1N1C(=O)c2ccc(O)cc2C1=O here?
**A.** inactive

**Q.** With O=c1n(CC2CO2)c(=O)n(CC2CO2)c(=O)n1CC1CO1 (stereo not given) as the molecule, how does the AC50 read?
**A.** 21.3 µM (active)

**Q.** With O=C(O)c1cccc(N(Cc2cccnc2)c2ccc(OC(F)F)c(OC(F)F)c2)c1 as the molecule, how does the AC50 read?
**A.** 26.2 µM (active)

**Q.** For C1=CCCC=CCCC=CCC1, which outcome is on record?
**A.** inactive

**Q.** With Oc1ccc2c(c1)-c1ccccc1C2 as the molecule, how does the outcome read?
**A.** inactive

**Q.** For Cn1c(=O)c2c(ncn2C)n(C)c1=O, which outcome is on record?
**A.** inactive

**Q.** With CC(C)CCO as the molecule, how does the outcome read?
**A.** inactive

**Q.** With CC(C)=CCC/C(C)=C/CO as the molecule, how does the outcome read?
**A.** inactive

**Q.** Which outcome does the source give for Cc1ccc(C)c(O)c1 here?
**A.** inactive

**Q.** With NC(=O)NO as the molecule, how does the outcome read?
**A.** inactive

**Q.** With CCCCCCCCO as the molecule, how does the outcome read?
**A.** inactive

**Q.** Which outcome does the source give for On1ccccc1=S here?
**A.** inactive

**Q.** For CC[C@H](C)C(=O)O[C@H]1C[C@@H](C)C=C2C=C[C@H](C)[C@H](CC[C@@H]3C[C@@H](O)CC(=O)O3)[C@H]21, which AC50 is on record?
**A.** 1.8 µM (active)

**Q.** With CN(C)c1ccc(N=NS(=O)(=O)O)cc1 as the molecule, how does the outcome read?
**A.** inactive

**Q.** Which outcome does the source give for CCCCCCc1ccc(O)cc1O here?
**A.** inactive
